Data: PubChem BioAssay (Tox21)
Several values for one entry are separate records, joined by “and”; a condition that tells them apart may be missing. Identical values can stand only once. Records with an inconclusive call do not appear. Some compounds were tested as several samples or in several runs, with calls that do not always agree. Activity calls are given as the source filed them. Unless noted, calls come from the whole dose curve; as a rule, active = well fitted curve in the direction sought with a large enough effect in the repeat runs; inconclusive = weak or mixed curves; inactive = no such curve, though single readings can be large; an effect the other way counts as inactive or inconclusive.

Tests used:
[1] = qHTS assay to identify small molecule agonists of the peroxisome proliferator-activated receptor delta (PPARd) signaling pathway - cell viability counter screen (AID 743211); note: nearly all actives have a fitted effect of over 55% in size; note: potency is the fitted concentration of half-maximal effect
Procedure, shortened: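 Tox21 library compounds, delivered in DMSO, were incubated 17 h with PPARd-bla HEK293H cells; cytotoxicity was taken from CellTiter-Glo luminescence read 30 min after reagent addition.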

[2] = qHTS assay to identify small molecule antagonists of the peroxisome proliferator-activated receptor delta (PPARd) signaling pathway - cell viability counter screen (AID 743213); note: nearly all actives have a fitted effect of over 50% in size; note: potency is the fitted concentration of half-maximal effect
Procedure, shortened: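 Luminescence from CellTiter-Glo, added after the bla read and incubated 30 min at room temperature, gives viability of HEK293H PPARd-bla cells exposed to compounds for 17 h at 37 C with 300 nM L165041.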

[3] = qHTS assay to identify small molecule agonists of the farnesoid-X-receptor (FXR) signaling pathway - cell viability counter screen (AID 743218); note: nearly all actives have a fitted effect of over 45% in size; note: potency is the fitted concentration of half-maximal effect
Procedure, shortened: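 Viability of FXR-bla HEK 293T cells is measured by ATP-based CellTiter-Glo luminescence following 16 h compound treatment at 37 C and a prior 2 h room-temperature beta-lactamase substrate step.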

[4] = qHTS assay to identify small molecule antagonists of the farnesoid-X-receptor (FXR) signaling pathway - cell viability counter screen (AID 743221; active = well fitted cell-killing curve with a large enough effect in the repeat runs, not every such curve was filed as active; note: nearly all actives have a fitted effect of over 50% in size; note: potency is the fitted concentration of half-maximal effect)
Procedure, shortened: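 Cytotoxicity is taken from ATP luminescence (CellTiter-Glo, 30 min, room temperature) in FXR-bla HEK 293T cells previously incubated 16 h at 37 C with compound and chenodeoxycholic acid at 50 uM final.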

[5] = qHTS assay to identify small molecule agonists of the vitamin D receptor (VDR) signaling pathway - cell viability counter screen (AID 743224); note: nearly all actives have a fitted effect of over 50% in size; note: potency is the fitted concentration of half-maximal effect
Procedure, shortened: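 Compounds were pin-transferred onto VDR-bla cells plated 4 h earlier; following 16 h incubation at 37C, cell viability was quantified by CellTiter-Glo luminescence after 30 min at room temperature.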

[6] = qHTS assay to identify small molecule antagonists of the vitamin D receptor (VDR) signaling pathway - cell viability counter screen (AID 743225); note: nearly all actives have a fitted effect of over 50% in size; note: potency is the fitted concentration of half-maximal effect
Procedure, shortened: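 Same-well multiplex: following 16 h treatment of HEK 293T cells carrying a UAS-driven beta-lactamase reporter with compound and agonist (3 nM final), and a 2 h FRET substrate step, CellTiter-Glo was added and luminescence read after 30 min.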

[7] = qHTS assay to identify small molecule agonists of the endoplasmic reticulum stress response signaling pathway - cell viability counter screen (AID 1159517; calls by dose curve; note: nearly all actives have a fitted effect of over 50% in size; note: potency is the fitted concentration of half-maximal effect)
Procedure, shortened: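 In parallel with the ESRE reporter read, cytotoxicity was scored by CellTiter-Glo luminescence (30 min, room temperature) on HeLa ESRE-bla cells dosed for 5 hr.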

[8] = qHTS assay to identify small molecule antagonists of the retinoid-related orphan receptor gamma (ROR-gamma) signaling pathway - cell viability counter screen (AID 1159520); note: nearly all actives have a fitted effect of over 50% in size; note: potency is the fitted concentration of half-maximal effect
Procedure, shortened: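 Tet-on ROR gamma CHO cells were given compounds for 2 hr, then doxycycline hyclate at 1 uM final, and incubated 16 hr at 37 C. Viability was measured as ATP content by CellTiter-Glo luminescence.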

[9] = target: Nuclear receptor ROR-gamma (Homo sapiens) (UniProt P51449); experiment: qHTS assay to identify small molecule antagonists of the retinoid-related orphan receptor gamma (ROR-gamma) signaling pathway (AID 1159521; note: nearly all actives have a fitted effect of over 50% in size; note: potency is the fitted concentration of half-maximal effect)
Procedure, shortened: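 Inducible-expression reporter assay: doxycycline (1 uM final) switched on RORγ in CHO cells bearing a ROR response element-luciferase construct, with test compounds present from 2 h beforehand. Decreased luminescence after 16 h defined antagonist activity.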

[10] = qHTS assay to identify small molecule agonists of the AP-1 signaling pathway - cell viability counter screen (AID 1159525; calls by dose curve; note: nearly all actives have a fitted effect of over 55% in size; note: potency is the fitted concentration of half-maximal effect)
Procedure, shortened: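 Same-well cytotoxicity counter screen of the Tox21 10K library in ME-180 cells. The readout is ATP-dependent luminescence after 5 h compound treatment. Data are normalised to DMSO and tetra n-octyl ammonium bromide controls.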

[11] = qHTS assay to identify small molecule agonists of the AP-1 signaling pathway (AID 1159526; calls by dose curve)
[12] = target: Retinoic acid receptor RXR-alpha (Homo sapiens) (UniProt P19793); experiment: qHTS assay to identify small molecule agonists of the RXR signaling pathway (AID 1159527; calls by dose curve; note: nearly all actives have a fitted effect of over 35% in size)
Procedure, shortened: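 Compounds in DMSO were added to RXR-alpha-UAS-bla HEK 293T cells kept in 2% charcoal-stripped serum, and incubated 16 hr at 37 C with 5% CO2. Reporter signal came from a 2 hr B/G FRET substrate step.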

[13] = target: Bile acid receptor (Homo sapiens) (UniProt Q96RI1); experiment: qHTS assay to identify small molecule antagonists of the farnesoid-X-receptor (FXR) signaling pathway (AID 743217; active = well fitted inhibition curve with a large enough effect in the signal ratio in the repeat runs, not every such curve was filed as active; the % refers to the signal ratio)
Procedure, shortened: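 Screen of the Tox21 10K library in quantitative HTS format using FXR-UAS-bla HEK 293T reporter cells. Agonist chenodeoxycholic acid, 50 uM final, added with compounds; 16 h incubation at 37 °C; beta-lactamase FRET fluorescence measured.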

[14] = target: Bile acid receptor (Homo sapiens) (UniProt Q96RI1); experiment: qHTS assay to identify small molecule agonists of the farnesoid-X-receptor (FXR) signaling pathway (AID 743220; active = well fitted activation curve with a large enough effect in the signal ratio in the repeat runs, not every such curve was filed as active; the % refers to the signal ratio)
Procedure, shortened: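 FXR-UAS-bla HEK 293T cells carrying a UAS-driven beta-lactamase reporter were plated for 5 h at 37C/5% CO2, then exposed to DMSO-dissolved Tox21 10K compounds for 16 h at 37C. A LiveBLAzer B/G FRET substrate was loaded for 2 h at room temperature before fluorescence reading.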

[15] = target: Vitamin D3 receptor (Homo sapiens) (UniProt P11473); experiment: qHTS assay to identify small molecule antagonists of the vitamin D receptor (VDR) signaling pathway (AID 743223; active = well fitted inhibition curve with a large enough effect in the signal ratio in the repeat runs, not every such curve was filed as active; the % refers to the signal ratio)
Procedure, shortened: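 Quantitative HTS in VDR-bla reporter cells stimulated with 1alpha,25-dihydroxyvitamin D3, 3 nM final. Compound exposure 16 h, 37C, 5% CO2. Read-out: beta-lactamase FRET substrate fluorescence, 2 h RT.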

[16] = qHTS assay to identify small molecule agonists of the endoplasmic reticulum stress response signaling pathway (AID 1159516; active = well fitted activation curve with a large enough effect in the signal ratio in the repeat runs, not every such curve was filed as active; the % refers to the signal ratio)
Procedure, shortened: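 Using a HeLa line with an ESRE-driven beta-lactamase gene, agonist activity was measured by FRET substrate fluorescence (460 and 530 nm emission) after cells were treated with compounds for 5 hr at 37 C and 5% CO2.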

[17] = target: Peroxisome proliferator-activated receptor delta (Homo sapiens) (UniProt Q03181); experiment: qHTS assay to identify small molecule agonists of the peroxisome proliferator-activated receptor delta (PPARd) signaling pathway (AID 743212; calls by dose curve)
Procedure, shortened: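 Tox21 library screened in GeneBLAzer PPARd UAS-bla HEK293H cells. After compound treatment at 37 C, a FRET-based beta-lactamase substrate was applied for 2 h and fluorescence recorded.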

[18] = target: Vitamin D3 receptor (Homo sapiens) (UniProt P11473); experiment: qHTS assay to identify small molecule agonists of the vitamin D receptor (VDR) signaling pathway (AID 743222; calls by dose curve)
Procedure, shortened: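 Fluorescence from cleaved LiveBLAzer B/G FRET substrate served as readout. VDR-bla cells had been treated 16 h at 37C with test compounds in DMSO, following a 4 h settling period, and substrate was loaded for 2 h at RT.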

[19] = target: Peroxisome proliferator-activated receptor delta (Homo sapiens) (UniProt Q03181); experiment: qHTS assay to identify small molecule antagonists of the peroxisome proliferator-activated receptor delta (PPARd) signaling pathway (AID 743215; active = well fitted inhibition curve with a large enough effect in the signal ratio in the repeat runs, not every such curve was filed as active; the % refers to the signal ratio;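 note: cells stimulated with agonist L165041 at 300 nM final during compound exposure; series mostly up to about 62 µM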)
Procedure, shortened: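 Plated HEK293H PPARd-bla cells rested 5 h at 37 C and 5% CO2. Compound, then agonist L165041 at 300 nM final, was added; 17 h at 37 C followed. Substrate loading, 2 h room temperature, fluorescence measured.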

Measured: Potency

Bile acid receptor (Homo sapiens), sequence (Q96RI1 whole entry, looked up): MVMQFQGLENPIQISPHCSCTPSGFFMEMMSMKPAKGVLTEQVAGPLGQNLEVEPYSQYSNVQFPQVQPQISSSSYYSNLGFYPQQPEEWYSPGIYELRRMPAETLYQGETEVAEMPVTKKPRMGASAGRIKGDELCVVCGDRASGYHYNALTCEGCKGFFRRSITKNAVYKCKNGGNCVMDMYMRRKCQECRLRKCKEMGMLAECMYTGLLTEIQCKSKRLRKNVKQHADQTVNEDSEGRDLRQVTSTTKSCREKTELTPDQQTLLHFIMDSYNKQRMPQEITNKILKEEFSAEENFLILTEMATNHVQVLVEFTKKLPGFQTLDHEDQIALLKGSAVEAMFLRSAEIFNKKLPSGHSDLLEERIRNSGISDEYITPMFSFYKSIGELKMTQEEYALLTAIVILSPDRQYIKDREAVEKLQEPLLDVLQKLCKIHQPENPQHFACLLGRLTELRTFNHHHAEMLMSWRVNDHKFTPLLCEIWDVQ
Peroxisome proliferator-activated receptor delta (Homo sapiens), sequence (Q03181 whole entry, looked up): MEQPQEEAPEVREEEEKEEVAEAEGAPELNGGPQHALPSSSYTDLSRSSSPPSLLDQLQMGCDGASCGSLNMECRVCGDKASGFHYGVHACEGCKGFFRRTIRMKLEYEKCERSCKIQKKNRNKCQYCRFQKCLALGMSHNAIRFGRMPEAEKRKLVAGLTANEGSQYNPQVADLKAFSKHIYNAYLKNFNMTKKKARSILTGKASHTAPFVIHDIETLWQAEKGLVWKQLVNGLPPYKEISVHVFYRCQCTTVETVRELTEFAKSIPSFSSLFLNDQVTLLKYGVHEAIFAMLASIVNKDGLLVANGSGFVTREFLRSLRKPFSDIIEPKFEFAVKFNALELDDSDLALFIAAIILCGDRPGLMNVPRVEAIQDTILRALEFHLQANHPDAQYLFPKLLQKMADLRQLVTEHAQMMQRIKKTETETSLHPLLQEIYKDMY
Retinoic acid receptor RXR-alpha (Homo sapiens), sequence (P19793 whole entry, looked up): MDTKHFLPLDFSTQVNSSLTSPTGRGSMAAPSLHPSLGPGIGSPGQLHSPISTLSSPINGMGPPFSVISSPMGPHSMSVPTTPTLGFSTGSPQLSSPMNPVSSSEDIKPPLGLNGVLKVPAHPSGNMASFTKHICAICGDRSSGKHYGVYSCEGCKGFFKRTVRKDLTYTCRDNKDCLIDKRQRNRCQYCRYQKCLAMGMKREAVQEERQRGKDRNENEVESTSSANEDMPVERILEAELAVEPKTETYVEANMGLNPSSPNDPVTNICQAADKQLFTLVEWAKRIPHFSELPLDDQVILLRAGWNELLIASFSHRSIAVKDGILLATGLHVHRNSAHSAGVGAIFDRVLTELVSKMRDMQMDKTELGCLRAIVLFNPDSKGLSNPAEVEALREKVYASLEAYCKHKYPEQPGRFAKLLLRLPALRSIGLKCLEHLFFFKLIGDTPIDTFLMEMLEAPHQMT
Vitamin D3 receptor (Homo sapiens), sequence (P11473 whole entry, looked up): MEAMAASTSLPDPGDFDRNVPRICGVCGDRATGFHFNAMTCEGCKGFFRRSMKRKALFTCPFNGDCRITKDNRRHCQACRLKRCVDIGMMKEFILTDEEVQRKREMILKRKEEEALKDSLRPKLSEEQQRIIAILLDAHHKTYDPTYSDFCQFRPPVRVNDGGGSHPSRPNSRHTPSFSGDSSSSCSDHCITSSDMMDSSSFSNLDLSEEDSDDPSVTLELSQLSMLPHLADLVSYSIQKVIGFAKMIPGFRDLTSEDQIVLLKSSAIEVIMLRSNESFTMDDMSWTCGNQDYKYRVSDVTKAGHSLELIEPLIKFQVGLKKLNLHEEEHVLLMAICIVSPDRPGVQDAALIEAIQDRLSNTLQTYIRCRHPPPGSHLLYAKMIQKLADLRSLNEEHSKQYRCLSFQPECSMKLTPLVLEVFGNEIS

COc1cc(N)c(Cl)cc1C(=O)NC1CN2CCC1CC2 (centres undefined)
not listed: [13] | [14] | [15] | [16] | [17] | [18] | [19]
inactive: all other assays above

Nc1ccccc1C(=O)Oc1ccc2ccccc2c1
inactive: [1] | [2] | [13] | [3] | [14] | [4] | [15] | [5] | [6] | [16]
active: [7] 43.6 µM

COc1cccc(C(=O)CCN[C@@H](C)[C@H](O)c2ccccc2)c1
active: [5] 33.5 µM
inactive: [17] | [13] | [3] | [14] | [4] | [18] | [6] | [16] | [8] | [10]

CCCCCCCCCCCCCCCC[N+](C)(C)C
active: [1] 16.8 µM and 38.9 µM and 23.7 µM | [2] 21.1 µM and 3.89 µM | [3] 14.9 µM and 43.6 µM | [4] 23.7 µM and 49 µM | [5] 21.1 µM and 24.5 µM | [6] 21.1 µM and 21.9 µM and 23.9 µM | [7] 23.7 µM and 43.6 µM | [8] 29.5 µM and 61.1 µM and 29.8 µM | [9] 7.42 µM and 12.2 µM and 5.96 µM | [10] 49 µM and 26.8 µM

O=C(CBr)c1ccc(O)cc1
active: [9] 48.6 µM
inactive: [1] | [2] | [13] | [3] | [4] | [6] | [16] | [7] | [10] | [12]

ClC1=C(Cl)C2(Cl)C3C(Cl)C=CC3C1(Cl)C2(Cl)Cl (centres undefined)
61.4 µM (active) and inactive: [9]
active: [1] 38.9 µM | [5] 43.6 µM | [7] 55.2 µM | [8] 68.9 µM | [10] 43.8 µM
inactive: [17] | [2] | [19] | [4] | [6]

CC(=O)Nc1ccc2c(c1)Cc1ccccc1-2
not listed: [2] | [7] | [13] | [14] | [15] | [17] | [18]
inactive: all other assays above

O=C(CCCN1CCC2(CC1)C(=O)NCN2c1ccccc1)c1ccc(F)cc1
not listed: [3] | [5] | [6] | [11] | [12] | [16]
inactive: all other assays above

CC(C)CC(C)N (centres undefined)
not listed: [2] | [7] | [13] | [14] | [15] | [18]
inactive: all other assays above

O=[N+]([O-])c1c2ccccc2cc2ccccc12
inactive: [3] | [7] | [8] | [9] | [10]

CC(=O)O[C@H]1CC[C@@]2(C)C(=CC[C@@H]3[C@@H]2CC[C@]2(C)C(=O)CC[C@@H]32)C1
inactive: [2] | [13] | [3] | [4] | [5] | [6] | [16] | [8]

O=C(NC(=O)c1c(F)cccc1F)Nc1cc(Cl)c(OC(F)(F)C(F)F)c(Cl)c1
not listed: [10] | [12] | [13] | [14] | [15] | [16] | [17] | [18]
inactive: all other assays above

C[C@]12Cc3nonc3C[C@@H]1CC[C@@H]1[C@@H]2CC[C@@]2(C)[C@H]1CC[C@]2(C)O
active: [9] 7.5 µM
not listed: [1] | [7] | [8] | [10] | [11] | [12]
inactive: all other assays above

CC(C)(C)C(O)/C(=C\c1ccc(Cl)cc1Cl)n1cncn1 (centres undefined)
inactive: [17] | [14] | [16]
active: [1] 66.5 µM | [5] 59.3 µM | [6] 52.8 µM | [9] 41.6 µM

N#Cc1ccc(O)cc1
inactive: [8] | [9] | [10] | [11] | [12]

CC(=O)C(Cl)(Cl)Cl
inactive: [13] | [3] | [4] | [7] | [10]
active: [9] 9.35 µM

C=CCOC(N)=O
inactive: [8] | [9] | [10] | [11] | [12]
